ChEMBL document CHEMBL4296182, “CO-ADD screening of NIH NCI Diversity Set V”

Test system: Staphylococcus aureus
Assay: Antibacterial activity against Staphylococcus aureus MRSA ATCC 43300 (CO-ADD:GP_020); MIC in CAMBH media using NBS plates, by Resazurin F(560/590)
Assay type: functional
Conditions: Concentration 20 uM, ASSAY_TEST Inhibition of Bacterial Growth, detection method Resazurin, Fluorescence (ex560/em590), MEDIA CAMHB, plate type 384well, CORNING #3640, time 18 hr

| SMILES | Inhibition [%] |
| --- | --- |
| CN(C)c1ccc2c(c1)Sc1cc(N(C)C)ccc1N2C(=O)c1ccccc1 | -9.71 |
| O=C(CC1(O)CCCCC1)OC1CCCC1 | -23.97 |
| COc1cc2c(cc1OC)C(/C=C/c1ccco1)=NCC2.O=S(=O)(O)O | 23.97 |
| Nc1c(Cl)ncnc1NCCO | -0.51 |
| O=[N+]([O-])c1c(N2CCN(CCO)CC2)nc2ccccn12 | 9.01 |
| O=S1(=O)CSCS(=O)(=O)C1 | -12.69 |
| O=c1[nH]c2c(cnn2-c2ccc(Cl)cc2)c(=O)n1-c1cccc(Cl)c1 | 5.86 |
| CC(C)n1cnc2c(S)ncnc21 | 14.01 |
| O=[N+]([O-])c1ccc(/C=C\c2ccncc2)cc1 | -4.43 |
| c1ccc(-c2nc[nH]c2-c2ccccc2)cc1 | 15.79 |
| O=C(Nc1cccc([N+](=O)[O-])c1)c1cc2ccccc2cc1O | -1.88 |
| CC(C)NCC1CCc2cc(CO)c([N+](=O)[O-])cc2N1 (centres undefined) [OXAMNIQUINE] | 9.47 |
| COc1ccc2c(=O)cc(-c3cccnc3)oc2c1OC | 4.17 |
| COc1ccc(NC2=CC(=S)NC(C)(C)C2)cc1 | 11.18 |
| C=CCNC(=O)C1COc2ccccc2O1 (centres undefined) | -8.47 |
| NC(=O)c1ccccc1OCC(=O)Nc1ccc(Cl)c(Cl)c1 | 5.21 |
| CCCCCCCCCCC(C(=O)O)C1(C(=O)O)CCC(=O)O1 (centres undefined) | 8.92 |
| CCCN(CCC)CC(=O)N1CC(=O)Nc2ccccc21 | -18.07 |
| CC(=O)Nc1ccc(S(=O)(=O)N=S(C)C)cc1 | 11.09 |
| CCN(CC)CCNC(=O)C(Cl)=C1C(Cl)=C(Cl)C(Cl)=C1Cl | 7.61 |

| SMILES | Inhibition [%] |
| --- | --- |
| Nc1ccc(/N=N/c2ccc(O)cc2)c(N)n1 | -3.88 |
| COC(=O)C1(C)Cc2cc(OC(C)=O)c(OC(C)=O)cc2N1 (centres undefined) | 12.77 |
| O=C(OCC(O)COC(=O)c1cccnc1)c1cccnc1 | 6.08 |
| Sc1cnnc2ccccc12 | -0.57 |
| O=C(OCC1CCC=CO1)C1CCC=CO1 (centres undefined) | 6.99 |
| O=C(O)c1ccc(N2CCCCC2)cc1O | 7.99 |
| CN1C=C/C(=C/[N+](=O)[O-])N(C)C1=O | 9.11 |
| CC1CC=C(O)C12OCC(C)(C)CO2 (centres undefined) | 3.19 |
| Cn1ncc2c(Nc3ccc(O)cc3)nc(Cl)nc21 | 6.63 |
| CC(C)C(=O)Nc1cccnc1 | -3.96 |
| Br.CN(C)c1n/c(=N/Cc2ccco2)ss1 | 15.96 |
| CCC1(C(=O)OC)CCc2c(cc(OC)c3ccccc23)C1=O (centres undefined) | 5.5 |
| Nc1n[nH]c(Nc2ccccc2)n1 | 19.31 |
| Oc1ncnc(CN2CCCCC2)c1O | 7.4 |
| CC1CCC(C(C)C)C(NC(=O)c2ccncc2)C1 (centres undefined) | 7.04 |
| Oc1cc(-c2ccc(Cl)cc2)nc2ccccc12 | 0.37 |
| CC(=O)O.N=c1ccn2c(n1)OC1C(O)C(CO)OC12 (centres undefined) | 0.21 |
| CCOC(=O)C(C)c1c(C(=O)c2ccc(C)nc2)c2ccccc2n1C (centres undefined) | 10.11 |
| O=C(Nc1cccc(-c2ccccc2)c1)N1CCN(C(=O)Nc2cccc(-c3ccccc3)c2)CC1 | 26.71 |
